IL-1B inflam inh – inhibitors of inflammasome signaling (IL-1 beta secretion); activity change, % at 57.5 µM; 4.7% of 360,000 active; THP-1 LPS/ATP IL-1B secretion, AlphaLISA, 16 h; stronger effect = lower value; in the data active means activity change below about -50%; inconclusive means mostly about -30% to -49%
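Secreted IL-1B measured by AlphaLISA bead assay after 16 h compound exposure of THP-1 cells; compounds (final up to 57.5 uM) added 1 h before LPS (250 ng/mL) and ATP (1.25 mM) stimulation; lower signal means less secretion.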
Giardia kill – Giardia lamblia killing | Giardia lamblia trophozoite viability | activity change, % at 7.66 µM, hits read low | 0.15% of 340,000 active | AID 540267; in the data active means activity change below about -80%; inconclusive means between about -30% and that limit;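 further: parasites exposed to compound for two days anaerobically before the ATP read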
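Giardia lamblia trophozoites (100 cells/well) were incubated with compounds for 48 h at 37 deg C under anaerobic conditions. Viability was read as ATP content by one-step luminescence after 15-30 min at room temperature.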
TGFb inhibitor – inhibitors of TGF-b signaling; 1.2% of 410,000 active; HepG2 CAGA-GFP TGF-b/SMAD3 reporter, GFP fluorescence, 18 h; TGF-beta stimulated, 500 pg/mL final; Potency, µM (top dose mostly 46.1 µM), actives largely listed as inhibitors; further: nearly all actives have a fitted effect of over 65% in size
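Using HEPG2 CAGA-GFP reporter cells at 1000 cells/well, we pinned test compounds, stimulated with recombinant TGF-beta (500 pg/mL final) and measured total well GFP after 18 h.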
HT1080NT lethal – kills 2HG-producing HT-1080-NT fibrosarcoma cells | HT-1080-NT fibrosarcoma viability, CellTiter-Glo ATP luminescence, 48 h | Potency, µM (series often up to 46.1 µM), usual class: cytotoxic | 1.6% of 360,000 active | AID 686970;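 further: NT is the 2HG producing partner of a matched IDH1 knockdown line; nearly all actives have a fitted effect of over 55% in size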
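Luminescent CellTiter-Glo readout after 48 hours of compound exposure at 37 degrees C defined viability of HT-1080-NT cells. Activity was normalized to DMSO wells and cell-free media wells; concentration-response curves were fitted and assigned curve classes.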
HepG2 tox – HepG2 cytotoxicity, counter-screen for TGF-b inhibitors; 0.76% of 410,000 active; HepG2 CAGA-GFP viability, ATP luminescence, 18 h; Potency, µM (series often up to 46.1 µM), most hits filed as cytotoxic
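HepG2 CAGA-GFP cells (1000/well, DMEM with 1% FBS) received compound, then TGF-beta at 500 pg/mL final, and were incubated 18 hours at 37 degrees C. Viability was read by CellTiter-Glo luminescence. Media-only wells were set as complete cell-killing and DMSO as no toxicity.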
HT1080 IDH1KD tx – HT-1080 IDH1 knockdown cell toxicity (counter line); HT-1080 IDH1 knockdown viability, ATP luminescence, 48 h; Potency, µM (top dose mostly 46.1 µM), actives largely listed as cytotoxic; 2% of 360,000 active; AID 686971
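Cytotoxicity counter-line: IDH1KD HT-1080, 48 h, CellTiter-Glo. Curves classed by r2, magnitude and activity.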
Of the large screens only hits and unclear results are named; the others gave an inactive call. Only some compounds are listed: those with a hit (about 6.5% of all), similar ones and a draw of the others. Unless noted, the call rests on the fitted dose curve; in most records, active means well fitted curve in the direction sought with a large enough effect; inconclusive means small, poorly fitted or top-dose-only effect, or another doubt; inactive means no such curve, though single readings can be large; an effect the other way counts as inactive or inconclusive.

CN1CCN(c2ccc(C(CC(N)=O)NC(=O)Cc3ccc(Br)cc3)cc2[N+](=O)[O-])CC1 (stereo unspecified)	HepG2 tox 0.32µM
Cc1ccn2cc(-c3ccc(NC(=O)c4ccco4)cc3)nc2c1	IL-1B inflam inh -92
Cc1cc(CNC(=O)COc2ccc(F)cc2F)c2ccccc2n1	none
CC1CCN(C2=C(NS(=O)(=O)c3ccccc3)C(=O)c3ccccc3C2=O)CC1	IL-1B inflam inh -73.6, TGFb inhibitor inconclusive, HT1080 IDH1KD tx inconclusive
COc1ccc(-c2cc(NCCc3ccncc3)n3ncnc3n2)cc1	IL-1B inflam inh -66
COc1ccc(NC(=O)CSc2c3c(nc4ccc(Cl)cc24)CCCC3)cc1Cl	none (no result: IL-1B inflam inh, Giardia kill, HT1080NT lethal, HT1080 IDH1KD tx)
C/C(N)=C(/C#N)C(=O)COC(=O)c1cccc(O)c1	IL-1B inflam inh -54
Cc1ccc2nc(-c3ccncc3)cc(C(=O)N3CCOCC3)c2c1	none
CC1CCCCC1NC(=O)COC(=O)c1ccc2c(c1Cl)C(=O)c1ccccc1C2=O (stereo unspecified)	none
CC(C)Oc1ccc(/C=N/NC(N)=S)cc1	HT1080NT lethal inconclusive, HT1080 IDH1KD tx 15µM
O=C1/C(=C/c2cccc([N+](=O)[O-])c2)CCc2ccccc21	IL-1B inflam inh -121, TGFb inhibitor inconclusive, HT1080NT lethal inconclusive, HT1080 IDH1KD tx inconclusive
CCN(CC)CCCNC(=O)c1ccc2c(c1)sc1nc(-c3ccc(C)cc3)cn12	HepG2 tox 6.3µM (no result: IL-1B inflam inh, Giardia kill, HT1080NT lethal, HT1080 IDH1KD tx)
N/C(=N\OC(=O)COc1ccc(Br)cc1Cl)c1ccccn1	none
Cc1c(Cl)ccc2sc(N3CCN(C(=O)C4CC4)CC3)nc12	TGFb inhibitor 17.8µM (no result: IL-1B inflam inh, Giardia kill, HT1080NT lethal, HT1080 IDH1KD tx)
Cc1ccoc1C(=O)NCCNc1ccc(Cl)cc1[N+](=O)[O-]	IL-1B inflam inh -59
O=C(CN(c1ccc(Cl)c(C(F)(F)F)c1)S(=O)(=O)c1ccccc1)Nc1cccnc1	TGFb inhibitor 11µM (no result: IL-1B inflam inh, Giardia kill, HT1080NT lethal, HT1080 IDH1KD tx)
CCCCC(=O)NC1(C(F)(F)F)C(=O)Nc2c1c(=O)[nH]c(=O)n2-c1ccc(C)c(C)c1 (stereo unspecified)	none (no result: IL-1B inflam inh, Giardia kill, HT1080NT lethal, HT1080 IDH1KD tx)
O=C(NCc1ccc(F)cc1Cl)C1CCN(S(=O)(=O)N2CCCCC2)CC1	none
CC(C)C(=O)N1CCN(c2ccccc2NC(=O)c2ccc([N+](=O)[O-])o2)CC1	Giardia kill -89, TGFb inhibitor inconclusive, HT1080 IDH1KD tx inconclusive
CC[C@]12c3[nH]c4ccccc4c3CCN1C(=O)C(CC(=O)NC/C=C(\C)CCC=C(C)C)C[C@@H]2C(=O)N1CCN(C(=O)c2ccco2)CC1 (stereo partly specified)	IL-1B inflam inh -53, TGFb inhibitor inconclusive, HT1080 IDH1KD tx inconclusive
COc1ccc(CCNCC(O)Cn2c3ccccc3c3ccccc32)cc1OC (stereo unspecified)	IL-1B inflam inh -55, TGFb inhibitor inconclusive, HepG2 tox 11µM, HT1080 IDH1KD tx 23µM
CCN(CC)S(=O)(=O)c1ccc2c(c1)N(CC(=O)NCCCN1CCN(c3cc(C)ccc3C)CC1)C(=O)CO2	TGFb inhibitor inconclusive, HepG2 tox 16µM (no result: IL-1B inflam inh, Giardia kill, HT1080NT lethal, HT1080 IDH1KD tx)
COc1ccc(Br)cc1CN1CCN(Cc2c[nH]c3ccccc23)CC1	IL-1B inflam inh -74, TGFb inhibitor inconclusive, HT1080NT lethal inconclusive, HT1080 IDH1KD tx 21µM
O=C1NC[C@H](CCCCN2C[C@H](Cc3ccc(O)cc3)N(CCc3ccccc3)C(=O)C2=O)N(CC2CCCCC2)C1=O	HT1080 IDH1KD tx 15µM (no result: Giardia kill, TGFb inhibitor, HepG2 tox)
CCc1ccc2c(Cl)c(C(=O)N/N=C/c3c[nH]c4ccccc34)sc2c1	IL-1B inflam inh -50, TGFb inhibitor inconclusive, HT1080NT lethal inconclusive
C[C@@H](c1ccccc1)N1C[C@H](COCc2ccccc2)Oc2cc(N3CCC[C@H]3CO)ccc2S1(=O)=O	none (no result: Giardia kill, TGFb inhibitor, HepG2 tox)
NC(=O)C1CCCNC1 (stereo unspecified)	IL-1B inflam inh -57, HT1080NT lethal inconclusive
Cc1ccc(/C=C/C(=O)c2ccc([N+](=O)[O-])o2)cc1	IL-1B inflam inh -113, TGFb inhibitor 7.9µM, HT1080NT lethal 12µM, HT1080 IDH1KD tx 3.7µM
NS(=O)(=O)c1ccc(CNS(=O)(=O)c2cccc3nonc23)cc1	HepG2 tox 6.3µM
O=c1[nH]c2ccc(Cl)cc2c(-c2ccccc2)c1N1CCOCC1	none
CN1C(=O)NC(NC(=O)c2ccncc2)(C(F)(F)F)C1=O (stereo unspecified)	none
O=C(CSc1ccccc1)Nc1ccc2c(c1)OCCO2	none
Cn1nnnc1Sc1ncnc2scc(-c3cccc(Br)c3)c12	Giardia kill inconclusive, TGFb inhibitor inconclusive (no result: IL-1B inflam inh, HT1080NT lethal, HT1080 IDH1KD tx)
Cc1cc(SC#N)cc(C)c1NC(=O)CCl	IL-1B inflam inh -64, TGFb inhibitor inconclusive, HT1080NT lethal 18µM, HepG2 tox 11µM, HT1080 IDH1KD tx 23µM
c1ccc(-n2c(SCc3nc(-c4cccs4)no3)nnc2-c2ccco2)cc1	IL-1B inflam inh -75.3, HT1080NT lethal inconclusive
O=S(=O)(c1cnc(Cl)c(Br)c1)N1CCCCCC1	IL-1B inflam inh -104
CNC[C@H]1Oc2cc(Br)ccc2S(=O)(=O)N([C@@H](C)CO)C[C@@H]1C	none (no result: Giardia kill)
CCc1ccc(-c2csc(NC(=O)C3=NN(c4ccccc4)C(=O)CC3)n2)cc1	Giardia kill inconclusive, HT1080NT lethal inconclusive, HT1080 IDH1KD tx inconclusive
CN(Cc1ccccc1)C(=O)c1ccc(NC(=O)Cc2cccc([N+](=O)[O-])c2)cc1	IL-1B inflam inh inconclusive
O=C(NC1=NCCS1)c1cc(-c2cccs2)nc2ccccc12	IL-1B inflam inh -64
COc1ccc(C(C)(O)c2nc(-c3ccccc3OC)cs2)cc1 (stereo unspecified)	HT1080NT lethal inconclusive, HT1080 IDH1KD tx 16.4µM (no result: Giardia kill)
O=C(CSc1nnc(-c2ccc(Br)cc2)n1C1CCCCC1)N1CCCC1	none
CC(=O)c1ccc(NC(=S)NN2C(C)CCCC2C)cc1 (stereo unspecified)	none
COc1ccc2c(c1)c[n+](C)c1c3cc(OC)c(OC)cc3ccc21	IL-1B inflam inh inconclusive, HT1080NT lethal 9.2µM, HT1080 IDH1KD tx 10µM (no result: Giardia kill, TGFb inhibitor, HepG2 tox)
O=C(OC1CC2CC1[C@H]1CCCCN1C2=O)N1CCN(c2ccccc2)CC1 (stereo partly specified)	none (no result: Giardia kill, TGFb inhibitor, HepG2 tox)
COc1ccc(C(CNC(=O)c2cc(F)c(F)c(F)c2F)N2CCOCC2)cc1 (stereo unspecified)	IL-1B inflam inh -95
O=S(=O)(Nc1ccc(-c2ccc(N3CCCCCC3)nn2)cc1)c1cccc(C(F)(F)F)c1	TGFb inhibitor inconclusive (no result: IL-1B inflam inh, Giardia kill, HT1080NT lethal, HT1080 IDH1KD tx)
CCOCCCNC(=O)c1ccc(Cn2c(=S)[nH]c3c([nH]c4ccc(OC)cc43)c2=O)cc1	none
